# According to ChEMBL document CHEMBL3988442, “University of Dundee, Small-Polar-MMV Screening Library” (2021):
# For some of these results: Measured potencies and affinities stand elsewhere.
# Assays:
# Set-up in all cases: scale not given: direction of the effect not stated beside the values
# [1] = target: Protein translocase subunit SecA (Escherichia coli (strain K12)) (UniProt P10408); assay: Assay to Identify E. coli SecA ATPase Inhibitors; type: functional; details: 30 µM
# [2] = target: T1, Ubiquitin-activating enzyme e1, putative (Leishmania donovani (strain BPK282A1)) (UniProt E9BSI1); assay: Leishmania donovani Ubiquitin Activating Enzyme (LdE1); type: functional; details: 30 µM
# T1 sequence (whole entry): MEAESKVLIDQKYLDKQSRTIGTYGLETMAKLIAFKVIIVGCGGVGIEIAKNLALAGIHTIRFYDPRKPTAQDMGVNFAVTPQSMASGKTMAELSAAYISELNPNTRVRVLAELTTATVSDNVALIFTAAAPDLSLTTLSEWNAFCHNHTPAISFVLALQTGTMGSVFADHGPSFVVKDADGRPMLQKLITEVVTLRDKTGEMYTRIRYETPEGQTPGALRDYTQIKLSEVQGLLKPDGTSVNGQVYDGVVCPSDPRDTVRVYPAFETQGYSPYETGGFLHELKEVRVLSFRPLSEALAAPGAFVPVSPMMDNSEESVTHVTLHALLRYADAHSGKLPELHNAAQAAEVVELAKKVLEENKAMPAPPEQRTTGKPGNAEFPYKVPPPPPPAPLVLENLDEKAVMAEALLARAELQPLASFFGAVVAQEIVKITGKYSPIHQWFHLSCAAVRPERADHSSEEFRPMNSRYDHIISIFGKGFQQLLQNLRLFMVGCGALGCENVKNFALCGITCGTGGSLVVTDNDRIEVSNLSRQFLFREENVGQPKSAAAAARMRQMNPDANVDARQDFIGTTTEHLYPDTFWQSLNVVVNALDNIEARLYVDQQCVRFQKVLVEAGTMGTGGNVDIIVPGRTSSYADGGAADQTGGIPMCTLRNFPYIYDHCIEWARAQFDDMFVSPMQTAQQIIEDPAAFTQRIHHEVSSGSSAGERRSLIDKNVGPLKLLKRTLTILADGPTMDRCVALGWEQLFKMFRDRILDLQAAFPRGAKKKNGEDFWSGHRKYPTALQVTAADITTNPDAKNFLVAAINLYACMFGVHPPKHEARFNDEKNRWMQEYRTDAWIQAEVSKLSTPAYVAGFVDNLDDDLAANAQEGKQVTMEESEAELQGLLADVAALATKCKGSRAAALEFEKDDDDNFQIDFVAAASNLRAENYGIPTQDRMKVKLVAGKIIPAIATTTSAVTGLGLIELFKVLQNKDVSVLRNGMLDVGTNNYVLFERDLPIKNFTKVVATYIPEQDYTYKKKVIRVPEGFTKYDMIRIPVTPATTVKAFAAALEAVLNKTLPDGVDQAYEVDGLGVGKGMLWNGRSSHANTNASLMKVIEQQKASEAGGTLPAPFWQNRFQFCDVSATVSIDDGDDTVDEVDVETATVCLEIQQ
# [3] = target: AMP-activated protein kinase, AMPK (Homo sapiens) (UniProt P54646+O43741+P54619+Q9UGJ0+Q9Y478+Q13131+Q9UGI9); assay: AMP-dependent Kinase enzyme assay. An in vitro enzyme assay that detects ADP turnover that is directly proportional to AMPK activity. This uses naive AMPK that is activated during the assay with MK-8722; type: functional; details: 30 µM
# [4] = target: Sialic acid-binding Ig-like lectin 9 (Homo sapiens) (UniProt Q9Y336); assay: Hs-Siglec9 ALPHAscreen SOP 20170721; details: 10 µM
# Sialic acid-binding Ig-like lectin 9 (Homo sapiens), sequence (Q9Y336 whole entry): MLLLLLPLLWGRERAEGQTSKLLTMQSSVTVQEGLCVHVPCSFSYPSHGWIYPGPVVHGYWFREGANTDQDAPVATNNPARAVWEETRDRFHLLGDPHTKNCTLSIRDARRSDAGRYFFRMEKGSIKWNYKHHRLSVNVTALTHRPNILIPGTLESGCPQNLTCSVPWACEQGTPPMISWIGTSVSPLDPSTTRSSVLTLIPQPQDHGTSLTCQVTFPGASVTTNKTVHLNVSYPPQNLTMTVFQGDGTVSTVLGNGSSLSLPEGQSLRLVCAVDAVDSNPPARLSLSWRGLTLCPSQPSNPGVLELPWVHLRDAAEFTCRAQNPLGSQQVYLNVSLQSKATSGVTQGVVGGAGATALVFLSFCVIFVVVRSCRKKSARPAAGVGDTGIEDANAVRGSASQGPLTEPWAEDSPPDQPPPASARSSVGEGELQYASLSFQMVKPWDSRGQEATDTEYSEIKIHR
# Trypanosoma cruzi = assay: Trypanosoma cruzi phosphomannomutase and mannose-1-phosphate guanylyltransferase assay; type: functional; details: 10 µM
# [5] = target: T2, Arginase-2, mitochondrial (Homo sapiens) (UniProt P78540); assay: in vitro enzyme assay to detect the production of urea directly proportional to the activity of Arginase II; type: functional; details: 33.3 µM; further: in the data most compounds retested in dose-response had high values
# T2 sequence (whole entry): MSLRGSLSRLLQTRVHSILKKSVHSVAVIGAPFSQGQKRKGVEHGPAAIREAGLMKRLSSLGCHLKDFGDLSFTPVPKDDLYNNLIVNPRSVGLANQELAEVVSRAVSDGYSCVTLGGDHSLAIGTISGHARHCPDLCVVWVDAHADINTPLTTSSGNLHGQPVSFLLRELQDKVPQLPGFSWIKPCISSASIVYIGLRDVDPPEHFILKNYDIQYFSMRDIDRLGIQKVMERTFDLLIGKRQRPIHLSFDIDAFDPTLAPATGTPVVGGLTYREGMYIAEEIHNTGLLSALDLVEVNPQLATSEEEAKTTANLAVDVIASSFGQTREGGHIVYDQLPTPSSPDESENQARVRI
# [6] = target: T3, Proteasome subunit beta (Trypanosoma cruzi) (UniProt O96673); assay: Trypanosoma cruzi proteasome chymotrypsin-like activity (TcProtChymo) assay.; further: in the data most compounds retested in dose-response had high values; type: functional; details: 9.37 µM
# T3 sequence (whole entry): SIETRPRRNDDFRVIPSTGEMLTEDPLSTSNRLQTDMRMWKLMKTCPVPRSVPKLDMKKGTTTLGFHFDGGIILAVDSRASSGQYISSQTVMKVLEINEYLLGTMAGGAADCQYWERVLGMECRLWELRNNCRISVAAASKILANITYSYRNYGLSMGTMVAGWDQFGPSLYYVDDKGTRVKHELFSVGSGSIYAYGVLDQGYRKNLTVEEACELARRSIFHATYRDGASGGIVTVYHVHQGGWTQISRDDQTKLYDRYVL
# Homo sapiens = species: Homo sapiens; assay: To identify inhibition of the IFN signalling (Jak-Stat) pathway via expression of an eGFP reporter gene under the control of an IFN-stimulated response element (ISRE) containing MxA promoter.; type: functional; details: 30 µM
# [7] = target: T4, Tyrosyl-tRNA synthetase, putative (Trypanosoma cruzi (strain CL Brener)) (UniProt Q4DSP6); assay: Trypanosoma cruzi tyrosyl tRNA synthetase (TcYRS) _High Tyrosine SOP; type: functional; details: 30 µM; further: in the data most compounds retested in dose-response had high values
# T4 sequence (whole entry): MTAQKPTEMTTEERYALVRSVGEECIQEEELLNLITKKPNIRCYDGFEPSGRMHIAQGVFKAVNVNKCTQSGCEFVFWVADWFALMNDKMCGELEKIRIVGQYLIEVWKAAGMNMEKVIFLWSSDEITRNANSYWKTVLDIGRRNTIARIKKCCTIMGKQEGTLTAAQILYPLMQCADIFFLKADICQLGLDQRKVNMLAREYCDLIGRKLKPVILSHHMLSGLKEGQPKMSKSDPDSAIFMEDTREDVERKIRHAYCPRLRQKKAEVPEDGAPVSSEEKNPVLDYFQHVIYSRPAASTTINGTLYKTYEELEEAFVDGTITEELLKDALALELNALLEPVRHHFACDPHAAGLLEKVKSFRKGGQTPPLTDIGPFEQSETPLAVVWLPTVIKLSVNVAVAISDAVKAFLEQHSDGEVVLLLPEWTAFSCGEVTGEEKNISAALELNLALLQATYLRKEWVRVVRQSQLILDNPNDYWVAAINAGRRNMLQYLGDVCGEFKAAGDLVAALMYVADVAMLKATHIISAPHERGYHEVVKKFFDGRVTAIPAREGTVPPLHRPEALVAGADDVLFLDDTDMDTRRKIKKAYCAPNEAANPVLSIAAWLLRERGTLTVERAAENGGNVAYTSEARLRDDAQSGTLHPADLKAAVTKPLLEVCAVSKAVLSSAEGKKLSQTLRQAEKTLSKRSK
# [8] = target: T4, Tyrosyl-tRNA synthetase, putative (Trypanosoma cruzi (strain CL Brener)); assay: Trypanosoma cruzi tyrosyl tRNA synthetase (TcYRS) SOP; type: functional; details: 30 µM
# [9] = target: Chromo domain-containing protein 1 (Saccharomyces cerevisiae (strain ATCC 204508 / S288c) (Baker's yeast)) (UniProt P32657); assay: ScCHD-1 Enzyme Inhibition Assay; type: functional; details: 30 µM; further: in the data most compounds retested in dose-response had high values
# Chromo domain-containing protein 1 (Saccharomyces cerevisiae (strain ATCC 204508 / S288c) (Baker's yeast)), sequence (P32657 whole entry, the tested form may be a part): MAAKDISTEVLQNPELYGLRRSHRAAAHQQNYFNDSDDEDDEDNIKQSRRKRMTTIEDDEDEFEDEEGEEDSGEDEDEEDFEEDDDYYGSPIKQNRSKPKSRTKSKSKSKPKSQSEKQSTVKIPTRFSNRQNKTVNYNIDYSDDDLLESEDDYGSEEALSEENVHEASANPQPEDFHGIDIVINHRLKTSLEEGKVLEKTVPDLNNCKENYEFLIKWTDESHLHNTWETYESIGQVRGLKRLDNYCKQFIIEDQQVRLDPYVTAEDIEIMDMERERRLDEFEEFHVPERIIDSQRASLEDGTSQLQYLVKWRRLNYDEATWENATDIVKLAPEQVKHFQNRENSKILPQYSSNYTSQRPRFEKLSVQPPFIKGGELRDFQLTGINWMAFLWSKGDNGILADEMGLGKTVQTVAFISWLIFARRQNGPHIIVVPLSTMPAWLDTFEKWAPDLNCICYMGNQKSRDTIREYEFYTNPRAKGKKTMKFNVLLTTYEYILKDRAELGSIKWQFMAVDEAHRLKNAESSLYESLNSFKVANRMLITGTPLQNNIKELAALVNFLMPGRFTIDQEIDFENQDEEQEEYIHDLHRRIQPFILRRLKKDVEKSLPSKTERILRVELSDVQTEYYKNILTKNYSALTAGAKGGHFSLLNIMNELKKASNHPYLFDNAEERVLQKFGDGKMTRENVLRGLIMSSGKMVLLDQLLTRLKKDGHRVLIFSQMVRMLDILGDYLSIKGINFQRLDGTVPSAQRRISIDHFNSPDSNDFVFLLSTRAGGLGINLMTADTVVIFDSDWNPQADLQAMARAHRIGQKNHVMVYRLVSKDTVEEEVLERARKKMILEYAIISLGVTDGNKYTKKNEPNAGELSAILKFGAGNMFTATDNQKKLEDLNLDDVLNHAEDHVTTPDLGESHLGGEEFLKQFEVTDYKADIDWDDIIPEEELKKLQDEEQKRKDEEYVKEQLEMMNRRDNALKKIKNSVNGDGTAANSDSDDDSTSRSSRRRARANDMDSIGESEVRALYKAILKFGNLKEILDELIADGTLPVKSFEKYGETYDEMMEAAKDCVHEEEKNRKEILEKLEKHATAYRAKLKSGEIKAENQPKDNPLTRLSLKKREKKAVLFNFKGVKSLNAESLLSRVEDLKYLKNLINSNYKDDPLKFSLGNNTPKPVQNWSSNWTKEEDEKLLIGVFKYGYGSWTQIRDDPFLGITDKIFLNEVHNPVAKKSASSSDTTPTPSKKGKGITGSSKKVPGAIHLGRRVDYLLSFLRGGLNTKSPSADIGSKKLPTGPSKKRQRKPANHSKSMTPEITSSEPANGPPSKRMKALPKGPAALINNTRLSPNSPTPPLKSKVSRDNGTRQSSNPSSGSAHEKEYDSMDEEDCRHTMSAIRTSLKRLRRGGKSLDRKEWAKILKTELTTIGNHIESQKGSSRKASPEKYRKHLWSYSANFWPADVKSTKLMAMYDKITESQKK
# Protein translocase subunit SecA (Escherichia coli (strain K12)), sequence (P10408 whole entry): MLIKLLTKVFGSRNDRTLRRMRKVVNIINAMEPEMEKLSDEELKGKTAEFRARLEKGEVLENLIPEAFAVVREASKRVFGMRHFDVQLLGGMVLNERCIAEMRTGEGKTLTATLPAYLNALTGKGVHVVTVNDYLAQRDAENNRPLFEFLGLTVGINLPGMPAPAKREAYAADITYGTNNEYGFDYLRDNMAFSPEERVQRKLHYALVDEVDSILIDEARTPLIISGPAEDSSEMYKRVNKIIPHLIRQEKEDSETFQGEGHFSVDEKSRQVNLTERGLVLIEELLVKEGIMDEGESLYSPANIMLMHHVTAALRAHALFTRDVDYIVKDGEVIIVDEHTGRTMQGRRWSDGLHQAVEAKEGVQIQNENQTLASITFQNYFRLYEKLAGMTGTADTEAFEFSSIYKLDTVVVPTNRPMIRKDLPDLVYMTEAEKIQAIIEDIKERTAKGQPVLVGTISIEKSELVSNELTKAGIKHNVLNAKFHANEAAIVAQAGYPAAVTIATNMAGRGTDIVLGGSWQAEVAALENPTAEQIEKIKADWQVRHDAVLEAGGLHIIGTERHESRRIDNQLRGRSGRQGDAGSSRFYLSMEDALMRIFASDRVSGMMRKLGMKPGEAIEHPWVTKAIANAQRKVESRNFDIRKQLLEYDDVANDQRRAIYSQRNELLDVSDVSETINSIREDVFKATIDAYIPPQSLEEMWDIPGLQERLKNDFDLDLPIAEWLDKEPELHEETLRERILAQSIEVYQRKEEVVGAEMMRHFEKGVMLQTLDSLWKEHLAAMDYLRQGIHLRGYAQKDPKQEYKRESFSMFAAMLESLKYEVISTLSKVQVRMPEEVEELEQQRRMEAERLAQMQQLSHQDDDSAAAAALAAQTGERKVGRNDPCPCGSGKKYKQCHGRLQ
SMILES,Percent Effect [1] [%],Percent Effect [2] [%],Percent Effect [3] [%],Percent Effect [4] [%],Percent Effect (Trypanosoma cruzi) [%],Percent Effect [5] [%],Percent Effect [6] [%],Percent Effect (Homo sapiens) [%],Percent Effect [7] [%],Percent Effect [8] [%],Percent Effect [9] [%]
NC(=O)Nc1cccc(Oc2ccccn2)c1,-0.17,0,11.3,-0.357,-3.99,-7.1,8.53,0.913,3.19,2.6,-0.275
CCOCC1CN(C(=O)c2ccncc2)Cc2nn(C)cc21 (stereo unspecified),2.34,16,-4.74,2.25,0.193,-51.1,9.23,-2.51,6.25,22.5,-3.97
Cc1ccc(S(=O)(=O)N2C[C@H]3C[C@H](NC(=O)c4ccn(C)n4)[C@H]3C2)cc1,-7.65,17.6,-0.91,4.49,-0.395,-3.48,9.36,16.8,2.15,9.09,-25.8
Cc1ccsc1-c1nnc(C2CCN(Cc3ccc(F)cc3)CC2)o1,-4.79,-9.46,14.3,4.24,7.31,-4.87,10.8,-11.7,3.23,3.9,-15.5
O=C1CCc2cc(C(=O)NCc3ccc(-n4cncn4)nc3)ccc2N1,-8,8.11,-0.201,4.21,-5.19,0.802,-4.68,10.4,4.43,1.24,23.8
Cc1ccc(CN(C)C(=O)CN2CCOC(Cn3cncn3)C2)o1 (stereo unspecified),1.63,15.2,-6.86,-11.8,-7.46,9.89,13,16.3,5.42,11.4,-2.75
COc1cccc(CNCCc2cc(F)cc3c2OCOC3)c1,-2.14,1.39,-14.2,27,6.51,3.53,8.42,1.36,0,5.13,-4.8
C=C(C)CN(Cc1cccc(O)c1)C1CCC(O)CC1 (stereo unspecified),-4.6,5.41,-0.588,6.05,-2.64,-0.248,6.44,-11.6,2.15,6.17,-4.17
Cc1nc(N2CCCC2)nc2c1CCN(C(=O)CC1CC1)CC2,-4.09,20,-2.46,4.72,2.75,-7.22,16.1,9.15,-2.12,10.3,-11
COc1cccc(CN2CCCC2c2c(C)nn(C)c2C)c1 (stereo unspecified),-1.8,-2.53,-4.49,11.6,0.661,0.38,-1.72,-9.36,5.42,-1.27,-3.67
CCc1ccccc1NC(=O)N1CCn2cnc(COC)c2C1,-3.57,8.11,-9.76,17.5,5.38,15.1,0.601,17.8,5.38,-1.24,-5.57
